PubChem BioAssay (NCATS)
Results filed as inconclusive are left out. Active and inactive are the calls of the source. The call rests on the fitted dose curve; in most records, active means well fitted curve in the direction sought with a large enough effect; inconclusive means small, poorly fitted or top-dose-only effect, or another doubt; inactive means no such curve, though single readings can be large; an effect the other way counts as inactive or inconclusive.

Assays:
[1] = Quantitative High-Throughput drug screen in 47 multiple myeloma cell lines against the NCATS MIPE library collection: JIM3_ECACC cell viability assay (AID 1918963; further: nearly all actives have a fitted effect of over 35% in size)
Procedure, shortened: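 Primary qHTS used for cherry-picking: cells at 500/well, library compounds for 48 h (37C, 5% CO2), luminescent ATP assay.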

[2] = Quantitative High-Throughput drug screen in 47 multiple myeloma cell lines against the NCATS MIPE library collection: H1112_PLB cell viability assay (AID 1918967; further: nearly all actives have a fitted effect of over 30% in size)
Procedure, shortened: (§1)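 We plated 500 myeloma cells per well, pinned in MIPE 4.0 compounds, and incubated for 48 hours at 37C. ATP was then quantified with CellTiter-Glo, with DMSO and media-only wells defining 100% and 0%.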

[3] = Quantitative High-Throughput drug screen in 47 multiple myeloma cell lines against the NCATS MIPE library collection: Karpas25_ECACC cell viability assay (AID 1918968; further: nearly all actives have a fitted effect of over 35% in size)
Procedure, shortened: as §1

[4] = Quantitative High-Throughput drug screen in 47 multiple myeloma cell lines against the NCATS MIPE library collection: MOLP8_DSMZ cell viability assay (AID 1918977); further: nearly all actives have a fitted effect of over 45% in size
Procedure, shortened: (§2)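 Plated at 500 cells per well, myeloma lines received MIPE 4.0 compounds by pin tool. Following 48 h culture at 37 °C, CellTiter-Glo luminescence gave viability relative to DMSO and media-only controls.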

[5] = Quantitative High-Throughput drug screen in 47 multiple myeloma cell lines against the NCATS MIPE library collection: NCIH929_DSMZ cell viability assay (AID 1918978); further: nearly all actives have a fitted effect of over 35% in size
Procedure, shortened: as §2

[6] = Quantitative High-Throughput drug screen in 47 multiple myeloma cell lines against the NCATS MIPE library collection: MM1R_ATCC cell viability assay (AID 1918981); further: nearly all actives have a fitted effect of over 35% in size
Procedure, shortened: as §2

[7] = Quantitative High-Throughput drug screen in 47 multiple myeloma cell lines against the NCATS MIPE library collection: LP1_DSMZ cell viability assay (AID 1918982); further: nearly all actives have a fitted effect of over 35% in size
Procedure, shortened: as §2

[8] = Quantitative High-Throughput drug screen in 47 multiple myeloma cell lines against the NCATS MIPE library collection: JJN3_DSMZ cell viability assay (AID 1918966; further: nearly all actives have a fitted effect of over 50% in size)
Procedure, shortened: as §1

[9] = Quantitative High-Throughput drug screen in 47 multiple myeloma cell lines against the NCATS MIPE library collection: KMS12BM_JCRB cell viability assay (AID 1918971); further: nearly all actives have a fitted effect of over 35% in size
Procedure, shortened: (§3)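 Luminescent ATP measurement with CellTiter-Glo gives viability, scaled between DMSO-only wells (100%) and media-only wells (0%). Cells, 500 per well, faced library compounds for 48 hours at 37C.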

[10] = Quantitative High-Throughput drug screen in 47 multiple myeloma cell lines against the NCATS MIPE library collection: KMS20_JCRB cell viability assay (AID 1918973); further: nearly all actives have a fitted effect of over 45% in size
Procedure, shortened: as §1

[11] = Quantitative High-Throughput drug screen in 47 multiple myeloma cell lines against the NCATS MIPE library collection: OCIMY1_PLB cell viability assay (AID 1918979); further: nearly all actives have a fitted effect of over 35% in size; on viability: series mostly up to about 46 µM
Procedure, shortened: as §2

[12] = Quantitative High-Throughput drug screen in 47 multiple myeloma cell lines against the NCATS MIPE library collection: INA6_PLB cell viability assay (AID 1918965; further: nearly all actives have a fitted effect of over 55% in size)
Procedure, shortened: as §1

[13] = Quantitative High-Throughput drug screen in 47 multiple myeloma cell lines against the NCATS MIPE library collection: KMS12PE_JCRB cell viability assay (AID 1918972); further: nearly all actives have a fitted effect of over 30% in size; on viability: series mostly up to about 46 µM
Procedure, shortened: as §1

[14] = Quantitative High-Throughput drug screen in 47 multiple myeloma cell lines against the NCATS MIPE library collection: KMS26_JCRB cell viability assay (AID 1918975); further: nearly all actives have a fitted effect of over 45% in size
Procedure, shortened: as §3

[15] = Quantitative High-Throughput drug screen in 47 multiple myeloma cell lines against the NCATS MIPE library collection: KMS27_JCRB cell viability assay (AID 1918970); further: nearly all actives have a fitted effect of over 30% in size
Procedure, shortened: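 Myeloma cells (500 per well) were exposed to MIPE 4.0 compounds for 48 h at 37 °C, 5% CO2; viability was read as ATP luminescence with CellTiter-Glo, normalized to DMSO-only (100%) and media-only (0%) wells.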

[16] = Quantitative High-Throughput drug screen in 47 multiple myeloma cell lines against the NCATS MIPE library collection: MM1S_ATCC cell viability assay (AID 1918980); further: nearly all actives have a fitted effect of over 45% in size
Procedure, shortened: as §2

[17] = Quantitative High-Throughput drug screen in 47 multiple myeloma cell lines against the NCATS MIPE library collection: MMM1_PLB cell viability assay (AID 1918976); further: nearly all actives have a fitted effect of over 35% in size
Procedure, shortened: as §2

[18] = Quantitative High-Throughput drug screen in 47 multiple myeloma cell lines against the NCATS MIPE library collection: JIM1_ECACC cell viability assay (AID 1918964)
Procedure, shortened: as §1

Measured: Potency
Potency means the concentration at half of the fitted maximal effect.

Cc1nnc(C(C)C)n1C1C[C@H]2CC[C@@H](C1)N2CC[C@H](NC(=O)C1CCC(F)(F)CC1)c1ccccc1 (some centres not stated)
active: [2] 14.8 µM | [3] 18.7 µM | [5] 9.35 µM
inactive: [1] | [4] | [6] | [7]

COc1ccc(-c2coc3cc(O)cc(O)c3c2=O)cc1
inactive: [1] | [8] | [3] | [9] | [10] | [4] | [5] | [11] | [6] | [7]

COc1ccc(Cc2ccc(NC(N)=O)cc2)cc1-c1cccc(Cl)c1
active: [5] 16.6 µM
inactive: [1] | [2] | [11]

CO[C@H]1C[C@@H]2CC[C@@H](C)[C@@](O)(O2)C(=O)C(=O)N2CCCC[C@@H]2C(=O)O[C@H]([C@@H](C)C[C@@H]2CC[C@H](O)[C@H](OC)C2)CC(=O)[C@H](C)C=C(C)[C@@H](O)[C@@H](OC)C(=O)[C@H](C)C[C@H](C)C=CC=CC=C1C
active: [3] 18.7 µM
inactive: [1] | [6] | [7]

O=C(Nc1cc(Cl)cc2c1[nH]c1cnccc12)c1cccnc1
inactive: [1] | [13] | [11] | [7]
active: [12] 16.6 µM | [2] 1.48 µM | [3] 5.9 µM | [9] 18.7 µM | [14] 18.7 µM | [5] 1.87 µM | [6] 1.87 µM

NC(=O)c1cccc2[nH]c(-c3ccc([C@H]4CCCN4)cc3F)nc12
active: [1] 14.8 µM | [12] 14.8 µM | [15] 23.5 µM
inactive: [11] | [7]

COC(=O)C1=CO[C@@H](O)[C@@H]2C(CO)=CC[C@@H]12
active: [1] 23.5 µM | [8] 11.8 µM | [4] 23.5 µM | [6] 18.7 µM
inactive: [2] | [7]

COc1ccc2cc(-c3nc(-c4ccc(S(C)=O)cc4)[nH]c3-c3ccncc3)ccc2c1 (configuration not stated)
active: [1] 23.5 µM | [12] 14.8 µM | [3] 26.4 µM | [10] 7.43 µM
inactive: [4] | [11]

CN[C@@H](C)C(=O)N[C@H]1CN(C(=O)CC(C)C)CC[C@H]2CC[C@@H](C(=O)NC(c3ccccc3)c3ccccc3)N2C1=O
inactive: [4]
active: [1] 9.35 µM | [12] 8.33 µM | [9] 26.4 µM | [13] 3.72 µM | [5] 11.8 µM | [16] 9.35 µM | [6] 14.8 µM

C[C@@H]1CCN(C(=O)CC#N)C[C@H]1N(C)c1ncnc2[nH]ccc12
inactive: [1] | [2] | [3] | [13] | [4] | [5] | [11] | [6] | [7]
active: [16] 2.64 µM

NS(=O)(=O)c1ccc(NC2=CC(=O)c3ccccc3C2=O)cc1
inactive: [9] | [4] | [11]
active: [1] 18.7 µM | [12] 11.8 µM | [3] 0.833 µM | [15] 1.32 µM | [13] 0.526 µM | [5] 26.4 µM | [7] 2.35 µM

CC(C)C(C)C=CC(C)C1CCC2C3=CC=C4CC(O)CCC4(C)C3CCC21C (configuration not stated)
inactive: [1] | [2] | [3] | [9] | [13] | [4] | [5] | [11] | [7]

Cc1cccc(Nc2nc(-c3ccncc3)cs2)c1
active: [1] 20.9 µM | [12] 18.7 µM | [2] 18.7 µM | [15] 18.7 µM | [13] 14.8 µM

Cc1ccc(/C=N/NC(=O)c2ccccc2Oc2ccccc2)o1
inactive: [11]
active: [1] 23.5 µM | [12] 16.6 µM | [9] 23.5 µM | [10] 16.6 µM | [16] 18.7 µM

CN(C)C1CCN(C(=O)c2ccc(NC(=O)Nc3nc(N4CCOCC4)nc(N4CCOCC4)n3)cc2)CC1
active: [1] 0.209 µM | [8] 0.0833 µM | [9] 0.0083 µM | [13] 0.105 µM | [10] 0.105 µM | [14] 0.0209 µM | [17] 0.0235 µM | [11] 5.9 µM | [16] 0.0332 µM | [6] 0.0418 µM

CC[C@H]1OC(=O)[C@H](C)[C@@H](O[C@H]2C[C@@](C)(OC)[C@@H](O)[C@H](C)O2)[C@H](C)[C@@H](O[C@@H]2O[C@H](C)C[C@H](N(C)C)[C@@H]2O)[C@](C)(O)C[C@@H](C)CN(C)[C@H](C)[C@@H](O)[C@]1(C)O
active: [16] 18.7 µM
inactive: [1] | [2] | [3] | [9] | [13] | [5] | [11] | [7]

Cc1ccccc1C(C(=O)NC1CCCCC1)N(C(=O)Cn1ccnc1C)c1cccc(F)c1 (configuration not stated)
active: [3] 18.7 µM | [9] 8.33 µM | [13] 2.35 µM | [7] 13.2 µM
inactive: [1] | [12] | [15] | [5] | [11]

COCCCCC(=NOCCN)c1ccc(C(F)(F)F)cc1
inactive: [1] | [13] | [11]
active: [9] 20.9 µM | [16] 16.6 µM

O=c1cc(-c2ccc(O)cc2)oc2cc(O)cc(O)c12
active: [8] 3.32 µM | [3] 10.5 µM | [9] 13.2 µM | [5] 6.62 µM | [16] 8.33 µM

COc1ccc(-c2nc(N3CCOCC3)c3sc(CN(C)c4ncc(C(=O)NO)cn4)cc3n2)cn1
inactive: [12] | [3] | [9] | [10] | [4] | [16] | [6]
active: [18] 0.001 µM | [8] 0.0019 µM | [15] 0.001 µM | [13] 0.001 µM | [14] 0.0264 µM | [11] 0.0059 µM

Clc1ccc(COC(Cn2ccnc2)c2ccc(Cl)cc2Cl)cc1 (configuration not stated)
inactive: [4]
active: [12] 20.9 µM | [13] 23.5 µM

COc1ccc2c(Oc3ccc(NC(=O)c4c(C)n(CC(C)(C)O)n(-c5ccccc5)c4=O)cc3F)ccnc2c1
active: [8] 8.33 µM | [2] 20.9 µM | [15] 20.9 µM | [9] 33.2 µM | [13] 26.4 µM | [5] 20.9 µM
inactive: [14]

C[C@H](NC(=O)c1sccc1OCc1ccc(Cl)cc1)c1ccccc1
active: [12] 26.4 µM | [3] 16.6 µM | [9] 18.7 µM | [11] 16.6 µM | [7] 16.6 µM
inactive: [15] | [13]

CC1CCC(C(=O)N(c2cc(C#CC(C)(C)C)sc2C(=O)O)C2CCC(O)CC2)CC1 (configuration not stated)
inactive: [18] | [15] | [13] | [11] | [16]
active: [12] 26.4 µM | [8] 18.7 µM

CCOC(CN1C(=O)[C@](CC(=O)Nc2ccc(C)cc2)(NC(=O)Nc2ccc(C)cc2)c2ccccc21)OCC
inactive: [2] | [4] | [7]
active: [12] 23.5 µM | [15] 26.4 µM | [17] 23.5 µM

COC1CCC(N(C(=O)C2CCC(C)CC2)c2cc(C3=CCCCC3)sc2C(=O)O)CC1 (configuration not stated)
inactive: [18] | [15] | [13] | [10] | [11] | [16] | [7]
active: [12] 23.5 µM | [5] 23.5 µM

CC(C)(C)Cn1c(N)nc2ccc(-c3[nH]c(C(C)(C)C)nc3-c3ccc(F)cc3)nc21
active: [8] 20.9 µM | [2] 20.9 µM | [9] 23.5 µM | [17] 20.9 µM | [4] 7.43 µM | [5] 26.4 µM | [11] 16.6 µM | [16] 16.6 µM
inactive: [18] | [15] | [13]
